Laboratory results taken from the supplement of paper PMC6953052.
Counter-ions that a name gives are not always drawn. Over roughly 1,700 compounds, “fraction of GFP-LC3-positive cells (≥5 vesicles/cell)” has its median near 0.058; the highest 2% begin near 0.59. The full list was thinned out, with the highest values kept by preference.

These compounds were tested on CbCln3 +/+ GFP-LC3 cerebellar neuronal cells (assay: fraction of GFP-LC3-positive cells (≥5 vesicles/cell); higher = more autophagosome accumulation).
Method in brief: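 By pin transfer, ~50 nL of compound in DMSO went in duplicate into 384-well plates holding 2 × 10^3 wild-type or mutant CbCln3 cerebellar cells per well that stably express GFP-LC3, followed by 24 h at 33 °C. The final 30 min included Hoechst 33342 and LysoTracker Red, and then came 3.2% PFA fixation and 10× imaging of three fields per well. Each value gives the fraction of cells above a vesicle threshold, averaged across duplicates, with CellProfiler counting GFP-LC3 vesicles and out-of-focus images left out. The threshold is 5 or more vesicles per cell.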

Compound	fraction of GFP-LC3-positive cells
CC(C)(C)c1cc(C=C(C#N)C#N)cc(C(C)(C)C)c1O	0.357
N#CC(C#N)=Cc1ccc(O)c(O)c1	0.094
CC(C)(C)c1cc(C=C(C#N)C#N)cc(C(C)(C)C)c1O [tyrphostin 9]	0.67
N#CC(C#N)=Cc1cc(O)c(O)c(O)c1	0.0475
CCN(CC)C(=O)N[C@H]1C[C@@H]2c3cccc4[nH]cc(c34)C[C@H]2N(C)C1.O=C(O)/C=C\C(=O)O [S(-)-terguride hydrogen maleate]	0.0461
CC(C)[C@]12O[C@H]1[C@@H]1O[C@]13[C@]1(O[C@H]1C[C@H]1C4=C(CC[C@@]13C)C(=O)OC4)[C@@H]2O [Triptolide]	0.268
Cl.NCCc1c[nH]c2ccc(O)cc12 [Serotonin hydrochloride]	0.0685
C#CCN(C)[C@H](C)Cc1ccccc1.Cl [Selegiline hydrochloride]	0.0621
C[N+]1(C)CCCC(OC(=O)C(O)(c2ccccc2)c2ccccc2)C1.[Br-] (stereo not drawn) [Mepenzolate bromide]	0.0681
COC1=C[C@@H]2C3=C([C@@H]2C1=O)[C@@H](NC(C)=O)CCc1cc(OC)c(OC)c(OC)c13 [Lumicolchicine gamma]	0.0307
COc1cc2c(c(OC)c1OC)-c1ccc(O)c(=O)cc1[C@@H](N)CC2 [Trimethylcolchicinic acid]	0.0619
COc1cc2c(c(OC)c1OC)-c1ccc(OC)c(=O)cc1[C@@H](NC(C)=O)CC2 [Colchicine]	0.778
CC(C)(O)[C@H]1O[C@H]2CC[C@@]3(C)[C@@](O)(CC[C@H]4Cc5c([nH]c6ccccc56)[C@@]43C)C2=CC1=O	0.0216
C/C=C(/C)C(=O)O[C@H]1C(C)=C2[C@H]([C@@H]1OC(=O)CCCCCCC)[C@@](C)(OC(C)=O)C[C@H](OC(=O)CCC)[C@@]1(O)[C@H]2OC(=O)[C@@]1(C)O	0.665
Cl.O[C@@H]1CCCC[C@H]1N1CCC(c2ccccc2)CC1 [L(-)-vesamicol hydrochloride]	0.076
CC(C)N(CCC(C(N)=O)(c1ccccc1)c1ccccn1)C(C)C (stereo not drawn) [Disopyramide]	0.0661
COc1cc2c(cc1O)[C@@H]1Cc3ccc(OC)c(O)c3CN1CC2 [Scoulerine]	0.588
O.O.O.O=C1OC2(c3cc(Br)c([O-])cc3Oc3c2cc(Br)c([O-])[c]3[Hg][OH])c2ccccc21.[Na+].[Na+] (stereo not drawn) [Merbromin]	0.957
CCCCC/C=C\C/C=C\C/C=C\C/C=C\CCCC(=O)NCc1ccc(O)c(OC)c1 [Arvanil]	0.144
CC[C@@]1(O)C(=O)OCc2c1cc1n(c2=O)Cc2cc3ccccc3nc2-1 [Camptothecine (S,+)]	0.321

Compound	fraction of GFP-LC3-positive cells
OC[C@H]1O[C@@H](n2cnc3cc(Cl)c(Cl)cc32)C(O)[C@H]1O (stereo partly drawn)	0.0687
C=C1[C@@H](O)C2O[C@@]3(CCC2O[C@@H]1C(O)C[C@H](C)C1O[C@@]2(CCCCO2)CC[C@H]1C)CC[C@@H](/C=C/[C@@H](C)[C@@H]1CC(C)=C[C@@]2(O[C@H](C[C@@](C)(O)C(=O)O)CCC2O)O1)O3 (stereo partly drawn) [okadaic acid]	0.831
CCN1C[C@]2(COC)CC[C@H](O)[C@]34C1[C@H](C[C@H]23)[C@@]1(O)C[C@H](OC)[C@H]2C[C@@H]4[C@@H]1[C@H]2OC(C)=O [Condelphine]	0.043
O=C(O)/C=C\C(=O)O.O=C(O)/C=C\C(=O)O.c1ccc2nc(N3CCNCC3)ccc2c1 [Quipazine dimaleate salt]	0.041
C[C@H]1CCC/C=C/C2C[C@H](O)C[C@H]2[C@H](O)/C=C/C(=O)O1 (stereo partly drawn) [brefeldin A]	0.0802
C=C1[C@@H](C)[C@H]2[C@H](Cc3ccccc3)NC(=O)[C@]23[C@H](OC(C)=O)/C=C/[C@](C)(O)C(=O)[C@@H](C)C/C=C/[C@H]3[C@@H]1O [cytochalasin D]	0.411
CCCC[C@@H](C)[C@@H](OC(=O)C[C@@H](CC(=O)O)C(=O)O)[C@H](C[C@@H](C)C[C@H](O)CCCC[C@@H](O)C[C@H](O)[C@H](C)N)OC(=O)C[C@H](CC(=O)O)C(=O)O [Fumonisin B1]	0.0462
CCN1C[C@]2(C)CC[C@H](O)[C@]34C1[C@H](C[C@H]23)[C@@]1(O)C[C@H](OC)[C@H]2C[C@@H]4[C@@H]1C2O (stereo partly drawn) [Karakoline]	0.0388
CNc1ccc2oc(C[C@@H]3OC4(CC[C@@H]3C)O[C@H](C(C)C(=O)c3ccc[nH]3)[C@H](C)C[C@H]4C)nc2c1C(=O)O (stereo partly drawn)	0.276
C=C(C)[C@H]1O[C@H]2CC[C@@]3(C)[C@@](O)(CC[C@H]4[C@@H]5OC(C)(C)[C@H]6C[C@@H]7C(=C)Cc8c(Cl)cc9[nH]c(c5c9c8[C@@]76O)[C@@]43C)[C@]23O[C@@H]3[C@H]1O	0.667
CN1C2CCCC1CC(=O)C2.Cl [Pseudopelletierine hydrochloride]	0.111
CN[C@@H]1C[C@H]2O[C@@](C)([C@@H]1OC)n1c3ccccc3c3c4c(c5c6ccccc6n2c5c31)C(=O)NC4 [staurosporine]	0.542
CCCCCCCCCCCCCCCCOC[C@H](COP(=O)([O-])OCC[N+](C)(C)C)OC(C)=O	0.0259
CCCCCC1OC1C/C=C\CCCCCCCC(=O)O (stereo not drawn) [Leukotoxin B (12,13-EODE)]	0.0763
CCCCCC1OC1C/C=C\CCCCCCCC(=O)O (stereo not drawn)	0.062
Cc1nccc2c1[nH]c1ccccc12.Cl [Harmane hydrochloride]	0.0738
Cc1c2ccncc2c(C)c2c1[nH]c1ccccc12 [Ellipticine]	0.984
O=C1C=C2C=C[C@@H]3CC2(O1)[C@H]1CCCCN31 [Securinine]	0.0519
CC(C)(C)NCC(O)c1cc(Cl)c(N)c(Cl)c1.Cl (stereo not drawn) [Clenbuterol hydrochloride]	0.0519
CC[C@@H](CO)NC(=O)[C@@H]1C=C2c3cccc4[nH]cc(c34)C[C@H]2N(C)C1.O=C(O)/C=C\C(=O)O [Methylergometrine maleate]	0.0308

Compound	fraction of GFP-LC3-positive cells
CC1=CC(=O)C2=C(C)C[C@H](O)[C@@H]3[C@H](OC(=O)[C@H]3C)[C@@H]12.O [Austricine]	0.0585
Clc1ccc(C2CC3CCC2N3)cn1 (racemic) [epibatidine (+/-)]	0.0633
N#CC(C#N)=NNc1ccc(OC(F)(F)F)cc1	0.918
C[C@@H]1O[C@@H](O[C@@H]2C=C3CCC4C(CC[C@]5(C)[C@@H](c6ccc(=O)oc6)CC[C@]45O)[C@@]3(C)CC2)[C@H](O)[C@H](O)[C@H]1O (stereo partly drawn) [Proscillaridin A]	0.0563
CN1CCc2cc3c(cc2[C@H]1[C@@H]1OC(=O)c2c1ccc1c2OCO1)OCO3 [Bicuculline (+)]	0.0481
CN1CCC2=C[C@H](O)[C@H]3OC(=O)c4cc5c(cc4[C@H]3[C@@H]21)OCO5 [Hippeastrine hydrobromide]	0.0629
CN1Cc2c(ccc3c2OCO3)[C@@H]2[C@H]1c1cc3c(cc1C[C@@H]2O)OCO3.O [Chelidonine (+)]	0.593
CCCCCC[C@H]1C(=O)O[C@H](C)C(NC(=O)c2cccc(NC=O)c2O)C(=O)O[C@@H](C)[C@@H]1OC(=O)CC(C)C (stereo partly drawn) [Antimycin A]	0.0705
CC/C=C\C[C@@H](/C=C/C=C\C/C=C\C/C=C\CCCC(=O)O)OO	0.0447
C/C1=C/C(=O)O[C@@H]2C[C@@H](CC[C@H](C)/C=C\CC1)O[C@@](O)([C@@H]1CSC(=O)N1)C2 [Latrunculin B]	0.94
COC1=CC(=O)OC(/C=C/c2ccccc2)C1 (racemic) [Kavain (+/-)]	0.0407
O=c1[nH]c2ccccc2n1C1CCN(CCCC(c2ccc(F)cc2)c2ccc(F)cc2)CC1 [Pimozide]	0.0546
COc1ccc2c(c1OC)CN1CCc3cc4c(cc3C1C2)OCO4 (stereo not drawn) [(d,l)-Tetrahydroberberine]	0.0361
COc1cc([C@@H]2c3cc4c(cc3[C@H](O)[C@H]3COC(=O)[C@H]23)OCO4)cc(OC)c1OC [Podophyllotoxin]	0.682
COc1ccc2c(c1OC)C(=O)O[C@@H]2[C@H]1c2cc3c(cc2CCN1C)OCO3.Cl [Hydrastine hydrochloride]	0.0565
CCCCC/C=C\C/C=C\C/C=C\C/C=C\CCCC(=O)NCCO [Anandamide (20:4, n-6)]	0.0367
CCCCC/C=C\C/C=C\C/C=C\C/C=C\CCCC(=O)NCCO	0.0573
COC(=O)[C@@]1(O)C[C@@H]2O[C@@]1(C)n1c3ccccc3c3c4c(c5c6ccccc6n2c5c31)C(=O)NC4	0.16
